# Reference: PMC7862700, “An all-to-all approach to the identification of sequence-specific readers for epigenetic DNA modifications on cytosine”
# Experiments:
# Test in all cases: DAPPL (digital affinity profiling via proximity ligation, sequencing); 10 mM Tris-HCl pH 7.5, 50 mM NaCl, 1 mM DTT, 4% glycerol, room temperature, 30 min; GST-TFs on glutathione beads, 16-mer random dsDNA library, 0.1% formaldehyde crosslink after washing; high values mean tight binding
# FLI1 = molecular target: T1, FLI1 (Homo sapiens, UniProt Q01543 1-452); conditions: protein: recombinant; tags: N-terminal GST; dsDNA, one strand shown
# T1 sequence: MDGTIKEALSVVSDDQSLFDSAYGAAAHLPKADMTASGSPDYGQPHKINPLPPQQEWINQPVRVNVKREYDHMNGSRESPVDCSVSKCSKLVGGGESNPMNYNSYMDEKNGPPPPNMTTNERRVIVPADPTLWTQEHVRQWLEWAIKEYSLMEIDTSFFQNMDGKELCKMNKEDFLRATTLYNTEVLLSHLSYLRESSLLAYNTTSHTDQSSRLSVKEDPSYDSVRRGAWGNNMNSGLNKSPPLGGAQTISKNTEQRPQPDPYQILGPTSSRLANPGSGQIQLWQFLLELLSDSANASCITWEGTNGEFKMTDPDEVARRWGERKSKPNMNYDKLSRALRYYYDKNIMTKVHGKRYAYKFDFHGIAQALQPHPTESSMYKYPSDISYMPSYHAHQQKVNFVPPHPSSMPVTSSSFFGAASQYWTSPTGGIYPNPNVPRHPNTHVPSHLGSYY
# Method in brief: (§1)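 A tag-only sample was pooled with DNA-barcoded human transcription factors that had been expressed in yeast as GST fusions and captured on glutathione beads. The pools were incubated for 30 min at room temperature with 200 nmole of a random double-stranded 16-mer DNA library in Tris/NaCl/DTT/glycerol buffer, then washed, crosslinked with 0.1% formaldehyde, proximity-ligated (BsaI/T4 ligase, 1 h, 37 °C), PCR-amplified and sequenced on an Illumina NextSeq500. Binding signal is each hexamer's read frequency for a factor divided by its frequency for the tag-only sample.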
# ELK1 = molecular target: T2, ELK1 (Homo sapiens, UniProt P19419 1-428); conditions: protein: recombinant; tags: N-terminal GST; dsDNA, one strand shown
# T2 sequence: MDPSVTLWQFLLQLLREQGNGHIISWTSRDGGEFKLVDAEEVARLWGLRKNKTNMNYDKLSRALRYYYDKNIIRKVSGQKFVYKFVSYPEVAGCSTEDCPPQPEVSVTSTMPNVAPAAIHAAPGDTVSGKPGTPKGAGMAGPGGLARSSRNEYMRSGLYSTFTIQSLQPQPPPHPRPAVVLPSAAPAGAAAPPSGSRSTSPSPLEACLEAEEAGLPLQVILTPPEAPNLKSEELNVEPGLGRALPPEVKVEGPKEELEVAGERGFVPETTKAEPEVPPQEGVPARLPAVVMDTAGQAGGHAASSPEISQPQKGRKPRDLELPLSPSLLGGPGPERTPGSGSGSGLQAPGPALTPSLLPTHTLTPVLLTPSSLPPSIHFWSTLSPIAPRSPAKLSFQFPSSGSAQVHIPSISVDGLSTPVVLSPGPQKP
# Method in brief: as §1
# GABPA = molecular target: T3, GABPA (Homo sapiens, UniProt Q06546 1-454); conditions: protein: recombinant; tags: N-terminal GST; dsDNA, one strand shown
# T3 sequence: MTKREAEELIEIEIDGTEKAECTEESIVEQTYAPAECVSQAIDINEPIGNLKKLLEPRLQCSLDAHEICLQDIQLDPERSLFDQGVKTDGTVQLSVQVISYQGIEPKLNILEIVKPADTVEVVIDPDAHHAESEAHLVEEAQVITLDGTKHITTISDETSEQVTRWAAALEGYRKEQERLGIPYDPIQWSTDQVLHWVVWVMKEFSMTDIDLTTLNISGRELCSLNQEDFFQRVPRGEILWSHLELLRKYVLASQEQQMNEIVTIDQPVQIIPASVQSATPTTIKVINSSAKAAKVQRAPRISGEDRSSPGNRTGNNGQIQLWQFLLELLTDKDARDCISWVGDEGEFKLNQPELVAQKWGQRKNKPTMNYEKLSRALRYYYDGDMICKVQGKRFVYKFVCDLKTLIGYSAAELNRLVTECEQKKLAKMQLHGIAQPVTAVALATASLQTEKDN
# Method in brief: as §1
# ERG = molecular target: T4, ERG (Homo sapiens, UniProt P11308 1-479); conditions: protein: recombinant; tags: N-terminal GST; dsDNA, one strand shown
# T4 sequence: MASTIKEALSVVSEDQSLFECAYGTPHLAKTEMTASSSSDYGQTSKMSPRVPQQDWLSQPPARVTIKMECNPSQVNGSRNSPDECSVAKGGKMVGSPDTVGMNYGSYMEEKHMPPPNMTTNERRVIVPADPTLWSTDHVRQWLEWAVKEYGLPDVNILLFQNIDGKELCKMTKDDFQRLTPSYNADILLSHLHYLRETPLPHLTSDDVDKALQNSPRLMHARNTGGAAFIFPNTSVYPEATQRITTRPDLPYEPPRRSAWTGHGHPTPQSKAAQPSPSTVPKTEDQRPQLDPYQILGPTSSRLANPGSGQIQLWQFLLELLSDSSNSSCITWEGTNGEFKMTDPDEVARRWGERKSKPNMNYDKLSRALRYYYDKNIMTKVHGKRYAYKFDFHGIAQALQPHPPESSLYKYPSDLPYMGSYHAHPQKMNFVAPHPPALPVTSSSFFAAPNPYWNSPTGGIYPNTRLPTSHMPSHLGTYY
# Method in brief: as §1
# ELF1 = ELF1 (Homo sapiens, UniProt P32519 1-619); conditions: protein: recombinant; tags: N-terminal GST; dsDNA, one strand shown
# ELF1, sequence (P32519 whole entry): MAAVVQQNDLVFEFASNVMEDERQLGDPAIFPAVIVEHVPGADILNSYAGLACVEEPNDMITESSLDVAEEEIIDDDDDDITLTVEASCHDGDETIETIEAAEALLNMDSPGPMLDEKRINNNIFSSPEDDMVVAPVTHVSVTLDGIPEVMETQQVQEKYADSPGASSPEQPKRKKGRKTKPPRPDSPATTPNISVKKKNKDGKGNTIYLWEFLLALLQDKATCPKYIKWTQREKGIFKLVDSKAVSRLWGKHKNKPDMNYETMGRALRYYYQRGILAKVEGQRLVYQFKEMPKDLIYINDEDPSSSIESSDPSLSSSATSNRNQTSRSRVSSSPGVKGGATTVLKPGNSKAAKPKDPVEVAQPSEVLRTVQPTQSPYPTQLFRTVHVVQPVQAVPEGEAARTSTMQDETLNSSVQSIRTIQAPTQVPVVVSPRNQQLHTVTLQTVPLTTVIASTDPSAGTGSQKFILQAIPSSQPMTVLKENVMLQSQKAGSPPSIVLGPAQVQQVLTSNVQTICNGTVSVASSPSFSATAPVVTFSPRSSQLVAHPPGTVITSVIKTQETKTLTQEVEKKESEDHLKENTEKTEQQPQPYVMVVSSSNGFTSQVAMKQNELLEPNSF
# Method in brief: as §1
# EHF = molecular target: T5, EHF (Homo sapiens, UniProt Q9NZC4 1-300); conditions: protein: recombinant; tags: N-terminal GST; dsDNA, one strand shown
# T5 sequence: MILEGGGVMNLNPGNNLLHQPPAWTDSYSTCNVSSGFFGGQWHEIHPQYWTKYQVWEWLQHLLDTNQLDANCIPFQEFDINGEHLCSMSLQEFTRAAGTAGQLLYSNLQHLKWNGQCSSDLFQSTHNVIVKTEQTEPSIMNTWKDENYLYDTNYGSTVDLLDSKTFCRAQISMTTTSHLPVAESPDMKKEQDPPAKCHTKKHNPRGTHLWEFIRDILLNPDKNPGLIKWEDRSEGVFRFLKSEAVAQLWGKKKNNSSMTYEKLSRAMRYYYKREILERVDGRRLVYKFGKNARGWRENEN
# Method in brief: as §1
# SPI1 = SPI1 (Homo sapiens, UniProt P17947 1-270); conditions: protein: recombinant; tags: N-terminal GST; dsDNA, one strand shown
# Method in brief: as §1
# SPIB = SPIB (Homo sapiens, UniProt Q01892 1-262); conditions: protein: recombinant; tags: N-terminal GST; dsDNA, one strand shown
# SPIB, sequence (Q01892 whole entry): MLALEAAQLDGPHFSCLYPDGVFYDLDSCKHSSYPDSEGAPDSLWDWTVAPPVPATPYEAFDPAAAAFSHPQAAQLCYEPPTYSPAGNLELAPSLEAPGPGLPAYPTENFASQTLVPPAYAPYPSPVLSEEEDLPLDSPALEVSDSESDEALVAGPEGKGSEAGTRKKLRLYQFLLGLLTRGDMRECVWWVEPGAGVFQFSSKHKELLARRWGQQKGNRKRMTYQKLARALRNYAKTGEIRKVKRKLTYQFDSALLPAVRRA
# Method in brief: as §1
# ELK3 = molecular target: T6, ELK3 (Homo sapiens, UniProt P41970 1-407); conditions: protein: recombinant; tags: N-terminal GST; dsDNA, one strand shown
# T6 sequence: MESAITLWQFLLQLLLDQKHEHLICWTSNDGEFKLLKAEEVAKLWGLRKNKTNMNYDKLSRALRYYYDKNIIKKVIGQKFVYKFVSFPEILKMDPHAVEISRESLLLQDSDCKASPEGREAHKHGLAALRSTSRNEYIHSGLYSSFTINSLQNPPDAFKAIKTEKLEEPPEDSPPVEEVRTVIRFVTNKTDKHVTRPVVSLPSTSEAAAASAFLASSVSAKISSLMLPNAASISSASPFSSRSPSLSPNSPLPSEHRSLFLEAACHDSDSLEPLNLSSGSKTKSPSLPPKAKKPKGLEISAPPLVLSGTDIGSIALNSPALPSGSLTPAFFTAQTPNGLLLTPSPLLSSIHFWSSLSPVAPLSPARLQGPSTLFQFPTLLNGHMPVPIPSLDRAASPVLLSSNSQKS
# Method in brief: as §1
# FEV = molecular target: T7, FEV (Homo sapiens, UniProt Q99581 1-238); conditions: protein: recombinant; tags: N-terminal GST; dsDNA, one strand shown
# T7 sequence: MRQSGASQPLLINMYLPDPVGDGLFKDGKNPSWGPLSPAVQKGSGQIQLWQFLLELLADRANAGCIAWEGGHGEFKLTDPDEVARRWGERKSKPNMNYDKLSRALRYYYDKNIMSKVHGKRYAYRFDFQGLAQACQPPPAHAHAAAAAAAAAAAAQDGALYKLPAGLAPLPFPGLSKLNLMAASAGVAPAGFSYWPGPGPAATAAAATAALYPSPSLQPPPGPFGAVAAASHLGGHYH
# Method in brief: as §1
# ETV5 = ETV5 (Homo sapiens, UniProt P41161 1-510); conditions: protein: recombinant; tags: N-terminal GST; dsDNA, one strand shown
# ETV5, sequence (P41161 whole entry): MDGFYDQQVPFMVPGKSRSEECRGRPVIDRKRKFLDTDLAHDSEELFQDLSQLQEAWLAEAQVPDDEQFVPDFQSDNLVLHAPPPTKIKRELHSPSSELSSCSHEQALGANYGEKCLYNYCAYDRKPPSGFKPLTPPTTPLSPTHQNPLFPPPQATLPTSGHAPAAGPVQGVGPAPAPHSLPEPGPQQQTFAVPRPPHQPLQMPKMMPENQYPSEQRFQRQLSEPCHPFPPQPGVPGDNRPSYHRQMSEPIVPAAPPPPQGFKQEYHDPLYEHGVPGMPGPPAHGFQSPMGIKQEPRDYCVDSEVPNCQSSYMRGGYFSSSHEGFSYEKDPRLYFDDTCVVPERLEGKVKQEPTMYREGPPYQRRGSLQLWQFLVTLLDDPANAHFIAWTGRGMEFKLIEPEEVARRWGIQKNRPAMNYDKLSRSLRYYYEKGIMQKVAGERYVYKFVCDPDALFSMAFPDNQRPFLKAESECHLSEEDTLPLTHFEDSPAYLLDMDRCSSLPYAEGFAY
# Method in brief: as §1
# HSF1 = HSF1 (Homo sapiens, UniProt Q00613 1-529); conditions: protein: recombinant; tags: N-terminal GST; chain copies: 3; dsDNA, one strand shown
# HSF1, sequence (Q00613 whole entry): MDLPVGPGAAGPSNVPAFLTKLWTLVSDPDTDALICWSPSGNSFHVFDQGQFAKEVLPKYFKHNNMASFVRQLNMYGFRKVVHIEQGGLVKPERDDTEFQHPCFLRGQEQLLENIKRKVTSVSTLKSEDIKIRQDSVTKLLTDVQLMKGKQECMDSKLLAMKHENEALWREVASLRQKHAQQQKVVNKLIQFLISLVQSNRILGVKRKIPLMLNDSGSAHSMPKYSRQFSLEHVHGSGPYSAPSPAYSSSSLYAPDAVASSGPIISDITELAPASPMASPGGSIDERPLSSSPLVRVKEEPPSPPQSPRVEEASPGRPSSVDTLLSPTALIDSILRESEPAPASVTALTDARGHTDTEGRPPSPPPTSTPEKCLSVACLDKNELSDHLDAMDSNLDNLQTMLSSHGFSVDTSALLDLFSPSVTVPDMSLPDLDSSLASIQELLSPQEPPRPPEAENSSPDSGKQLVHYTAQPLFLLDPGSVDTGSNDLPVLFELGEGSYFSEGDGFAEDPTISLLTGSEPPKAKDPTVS
# Method in brief: as §1
# SPIC = molecular target: T8, SPIC (Homo sapiens, UniProt Q8N5J4 1-248); conditions: protein: recombinant; tags: N-terminal GST; dsDNA, one strand shown
# T8 sequence: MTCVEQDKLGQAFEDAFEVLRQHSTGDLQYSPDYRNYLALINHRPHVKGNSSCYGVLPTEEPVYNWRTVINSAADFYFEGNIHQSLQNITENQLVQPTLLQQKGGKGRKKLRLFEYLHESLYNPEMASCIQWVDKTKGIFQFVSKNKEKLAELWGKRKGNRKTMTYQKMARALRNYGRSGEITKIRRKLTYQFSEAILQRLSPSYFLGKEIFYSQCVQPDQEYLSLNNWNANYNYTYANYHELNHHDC
# Method in brief: as §1
# ELF4 = ELF4 (Homo sapiens, UniProt Q99607 1-663); conditions: protein: recombinant; tags: N-terminal GST; dsDNA, one strand shown
# ELF4, sequence (Q99607 whole entry): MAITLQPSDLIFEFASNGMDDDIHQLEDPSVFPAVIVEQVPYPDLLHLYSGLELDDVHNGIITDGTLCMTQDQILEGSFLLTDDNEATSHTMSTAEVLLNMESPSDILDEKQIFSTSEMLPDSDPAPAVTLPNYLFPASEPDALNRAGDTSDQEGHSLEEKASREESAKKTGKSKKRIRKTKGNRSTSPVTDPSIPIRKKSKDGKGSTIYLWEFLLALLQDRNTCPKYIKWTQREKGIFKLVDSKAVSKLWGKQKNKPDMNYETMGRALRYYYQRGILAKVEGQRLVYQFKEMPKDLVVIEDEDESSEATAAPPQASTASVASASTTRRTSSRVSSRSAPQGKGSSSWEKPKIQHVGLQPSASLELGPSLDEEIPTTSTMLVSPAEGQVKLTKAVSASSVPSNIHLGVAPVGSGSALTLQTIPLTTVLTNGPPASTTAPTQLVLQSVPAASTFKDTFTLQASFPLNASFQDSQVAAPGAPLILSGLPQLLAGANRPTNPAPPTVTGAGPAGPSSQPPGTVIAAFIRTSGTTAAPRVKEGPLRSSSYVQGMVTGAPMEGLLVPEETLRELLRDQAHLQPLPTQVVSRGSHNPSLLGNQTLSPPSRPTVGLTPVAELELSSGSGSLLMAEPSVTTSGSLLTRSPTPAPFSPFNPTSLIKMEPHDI
# Method in brief: as §1
# ELK4 = molecular target: T9, ELK4 (Homo sapiens, UniProt P28324-2 1-405); conditions: protein: recombinant; tags: N-terminal GST; dsDNA, one strand shown
# T9 sequence: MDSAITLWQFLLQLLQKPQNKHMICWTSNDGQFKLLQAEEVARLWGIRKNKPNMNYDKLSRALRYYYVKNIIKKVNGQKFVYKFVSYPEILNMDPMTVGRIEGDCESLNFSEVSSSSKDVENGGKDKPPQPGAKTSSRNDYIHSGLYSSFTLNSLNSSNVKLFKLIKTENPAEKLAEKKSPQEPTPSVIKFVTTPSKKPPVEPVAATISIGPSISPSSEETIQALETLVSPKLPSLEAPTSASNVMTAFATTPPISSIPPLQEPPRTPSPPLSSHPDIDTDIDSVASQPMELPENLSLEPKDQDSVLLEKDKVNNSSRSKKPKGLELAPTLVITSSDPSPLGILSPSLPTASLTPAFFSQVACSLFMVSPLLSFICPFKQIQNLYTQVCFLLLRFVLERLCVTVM
# Method in brief: as §1
# ETV2 = molecular target: T10, ETV2 (Homo sapiens, UniProt O00321 1-342); conditions: protein: recombinant; tags: N-terminal GST; dsDNA, one strand shown
# T10 sequence: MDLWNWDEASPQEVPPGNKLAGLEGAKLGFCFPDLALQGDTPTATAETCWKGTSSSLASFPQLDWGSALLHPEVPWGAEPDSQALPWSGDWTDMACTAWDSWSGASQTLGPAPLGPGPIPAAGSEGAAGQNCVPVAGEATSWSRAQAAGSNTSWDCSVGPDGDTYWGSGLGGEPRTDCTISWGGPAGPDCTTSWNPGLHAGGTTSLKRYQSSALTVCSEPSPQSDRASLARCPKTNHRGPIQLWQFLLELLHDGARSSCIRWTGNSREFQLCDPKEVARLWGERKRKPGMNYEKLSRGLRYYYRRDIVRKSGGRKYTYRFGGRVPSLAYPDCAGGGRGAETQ
# Method in brief: as §1
# ELF3 = molecular target: T11, ELF3 (Homo sapiens, UniProt P78545 1-371); conditions: protein: recombinant; tags: N-terminal GST; dsDNA, one strand shown
# T11 sequence: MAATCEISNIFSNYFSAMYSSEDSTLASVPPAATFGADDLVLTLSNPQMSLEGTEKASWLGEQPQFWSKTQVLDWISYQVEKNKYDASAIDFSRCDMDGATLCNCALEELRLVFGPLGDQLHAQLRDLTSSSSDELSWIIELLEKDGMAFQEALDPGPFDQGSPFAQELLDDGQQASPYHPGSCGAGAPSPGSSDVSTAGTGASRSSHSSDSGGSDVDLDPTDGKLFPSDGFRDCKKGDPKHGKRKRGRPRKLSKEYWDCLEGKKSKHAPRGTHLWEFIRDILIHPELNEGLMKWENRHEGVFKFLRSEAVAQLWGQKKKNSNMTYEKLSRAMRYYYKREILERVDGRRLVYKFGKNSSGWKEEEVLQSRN
# Method in brief: as §1
# CRX = CRX (Homo sapiens, UniProt O43186 1-299); conditions: protein: recombinant; tags: N-terminal GST; dsDNA, one strand shown
# CRX, sequence (O43186 whole entry): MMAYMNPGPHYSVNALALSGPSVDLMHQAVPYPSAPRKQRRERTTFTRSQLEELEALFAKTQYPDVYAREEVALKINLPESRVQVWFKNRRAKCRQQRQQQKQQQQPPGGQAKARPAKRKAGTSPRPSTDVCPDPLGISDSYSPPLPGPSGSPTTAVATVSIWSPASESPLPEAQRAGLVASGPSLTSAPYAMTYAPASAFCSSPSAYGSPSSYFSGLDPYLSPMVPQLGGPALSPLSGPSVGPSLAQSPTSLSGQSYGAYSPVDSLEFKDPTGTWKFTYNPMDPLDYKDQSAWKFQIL
# Method in brief: as §1
# ETV1 = ETV1 (Homo sapiens, UniProt P50549 1-477); conditions: protein: recombinant; tags: N-terminal GST; dsDNA, one strand shown
# ETV1, sequence (P50549 whole entry): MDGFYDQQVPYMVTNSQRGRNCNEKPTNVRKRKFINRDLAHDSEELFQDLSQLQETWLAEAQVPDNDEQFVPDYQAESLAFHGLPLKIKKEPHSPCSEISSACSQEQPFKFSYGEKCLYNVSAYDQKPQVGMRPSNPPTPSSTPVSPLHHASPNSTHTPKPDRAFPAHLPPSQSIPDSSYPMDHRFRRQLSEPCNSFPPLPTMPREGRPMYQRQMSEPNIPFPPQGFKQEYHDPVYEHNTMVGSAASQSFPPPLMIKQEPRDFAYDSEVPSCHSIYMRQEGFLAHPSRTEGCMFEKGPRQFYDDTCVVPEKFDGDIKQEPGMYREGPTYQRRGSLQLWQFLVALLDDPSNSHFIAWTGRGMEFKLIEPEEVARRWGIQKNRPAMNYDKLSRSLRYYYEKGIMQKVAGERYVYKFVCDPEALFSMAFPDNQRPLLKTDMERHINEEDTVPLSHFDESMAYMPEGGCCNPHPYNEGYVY
# Method in brief: as §1
sequence,measurement,setting,value
GATTAC,binding signal,FLI1,"1.16 fold enrichment (6-mer frequency, TF over GST control)"
same,binding signal,ELK1,"1.1 fold enrichment (6-mer frequency, TF over GST control)"
same,binding signal,GABPA,"1.13 fold enrichment (6-mer frequency, TF over GST control)"
same,binding signal,ERG,"1.12 fold enrichment (6-mer frequency, TF over GST control)"
same,binding signal,ELF1,"1.07 fold enrichment (6-mer frequency, TF over GST control)"
same,binding signal,EHF,"1.12 fold enrichment (6-mer frequency, TF over GST control)"
same,binding signal,SPI1,"1.09 fold enrichment (6-mer frequency, TF over GST control)"
same,binding signal,SPIB,"1.15 fold enrichment (6-mer frequency, TF over GST control)"
same,binding signal,ELK3,"1.18 fold enrichment (6-mer frequency, TF over GST control)"
same,binding signal,FEV,"1.05 fold enrichment (6-mer frequency, TF over GST control)"
same,binding signal,ETV5,"1.06 fold enrichment (6-mer frequency, TF over GST control)"
same,binding signal,HSF1,"2.08 fold enrichment (6-mer frequency, TF over GST control)"
same,binding signal,SPIC,"1.13 fold enrichment (6-mer frequency, TF over GST control)"
same,binding signal,ELF4,"1.08 fold enrichment (6-mer frequency, TF over GST control)"
same,binding signal,ELK4,"1.23 fold enrichment (6-mer frequency, TF over GST control)"
same,binding signal,ETV2,"1.1 fold enrichment (6-mer frequency, TF over GST control)"
same,binding signal,ELF3,"1.04 fold enrichment (6-mer frequency, TF over GST control)"
same,binding signal,CRX,"3.27 fold enrichment (6-mer frequency, TF over GST control)"
same,binding signal,ETV1,"1.1 fold enrichment (6-mer frequency, TF over GST control)"
